RORg inh: qHTS for inhibitors of ROR gamma transcriptional activity | actives 5.4% (n = 310,000) | Nuclear receptor ROR-gamma (Mus musculus), P51450 | AID 2551, 2010 | Drosophila S2 Gal4-RORgamma UAS-luciferase reporter, 20 h | Potency, µM (series often up to 53.6 µM), usual class: inhibitors; further: nearly all actives have a fitted effect of over 60% in size
Target sequence (P51450 whole entry, looked up, the tested form may be a part): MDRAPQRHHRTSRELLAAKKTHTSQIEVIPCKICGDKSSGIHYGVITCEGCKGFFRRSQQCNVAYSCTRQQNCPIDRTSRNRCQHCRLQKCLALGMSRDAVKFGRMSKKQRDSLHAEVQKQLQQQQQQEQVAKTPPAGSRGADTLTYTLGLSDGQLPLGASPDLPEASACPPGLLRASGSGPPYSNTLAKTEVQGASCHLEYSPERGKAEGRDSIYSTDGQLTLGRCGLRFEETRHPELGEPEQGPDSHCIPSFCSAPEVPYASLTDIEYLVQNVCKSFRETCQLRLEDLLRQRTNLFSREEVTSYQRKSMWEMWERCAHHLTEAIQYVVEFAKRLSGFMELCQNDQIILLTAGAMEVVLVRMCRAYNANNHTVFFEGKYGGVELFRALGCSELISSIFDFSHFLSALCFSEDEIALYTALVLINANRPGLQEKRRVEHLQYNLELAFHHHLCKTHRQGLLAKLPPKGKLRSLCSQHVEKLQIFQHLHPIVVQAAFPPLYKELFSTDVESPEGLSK
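A Gal4/UAS one-hybrid system in insect cells: metallothionein-promoter Gal4–ROR gamma fusion plus Photinus luciferase reporter. Copper sulfate 700 uM final, 20 hr ambient incubation, luminescent detection after 10 min with reagent.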
TDP1 cell noCPT: qHTS for Inhibitors of human tyrosyl-DNA phosphodiesterase 1 (TDP1): qHTS in cells in absence of CPT; DT40 Tdp1-/- hTDP1 cells, no CPT, ATP luminescence, 48 h; Potency, µM (series often up to 46.2 µM), most hits filed as inhibitors; AID 686978, 2013; actives 15% (n = 420,000); further: nearly all actives have a fitted effect of over 55% in size
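A cellular qHTS used chicken DT40 cells lacking endogenous Tdp1 but carrying stably transfected human TDP1. Compounds were applied without camptothecin, and cell growth kinetics were judged by ATP-dependent luminescence after ≥48 hr.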
IL-1B inflam inh: qHTS for Inhibitors of Inflammasome Signaling: IL-1-beta AlphaLISA Primary Screen; activity change, % at 57.5 µM; THP-1 LPS/ATP IL-1B secretion, AlphaLISA, 16 h; active compounds read low; actives 4.7% (n = 360,000); in the data active means activity change below about -50%; inconclusive means mostly about -30% to -49%
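Secreted IL-1B measured by AlphaLISA bead assay after 16 h compound exposure of THP-1 cells; compounds (final up to 57.5 uM) added 1 h before LPS (250 ng/mL) and ATP (1.25 mM) stimulation; lower signal means less secretion.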
Gal4-VP16 FLuc: VP16 counterscreen qHTS for inhibitors of ROR gamma transcriptional activity; Drosophila S2 Gal4-VP16 UAS-luciferase, luminescence, 20 h; actives 3.5% (n = 310,000); Potency, µM (doses to about 53.6 µM), most hits filed as inhibitors;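 further: Gal4-VP16 expression switched on by copper sulfate through the metallothionein promoter; nearly all actives have a fitted effect of over 50% in size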
LDHA block: qHTS assay for inhibitors of human lactate dehydrogenase; L-lactate dehydrogenase A chain (Homo sapiens), P00338; purified LDHA, NADH/diaphorase-resazurin fluorescence; active compounds read low; activity change, % (values are at about 110 or 230 µM); actives 0.15% (n = 480,000); in the data active means activity change below about -30%; inconclusive means mostly about -25% to -30%
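Human LDH5 at 2 nM final in Tris HCl pH 7.4 with 0.06 mM NADH and 0.2 mM pyruvate, reacted 5 minutes at room temperature. Remaining NADH coupled via diaphorase/resazurin; resorufin fluorescence read at 0 and 20 minutes, normalized to enzyme-free and DMSO wells.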
DT40 TDP1 CPT: qHTS for Inhibitors of human tyrosyl-DNA phosphodiesterase 1 (TDP1): qHTS in cells in presence of CPT. chicken DT40 Tdp1-/-;hTDP1 cells + 20 nM CPT, ATP luminescence, 48 h. actives 12% (n = 420,000). Potency, µM (series often up to 46.2 µM), usual class: inhibitors. AID 686979, 2013; further: nearly all actives have a fitted effect of over 55% in size
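Chicken DT40 Tdp1-/- cells stably complemented with human TDP1 were seeded at 400 cells/well in medium containing 20 nM camptothecin, exposed to pin-transferred compounds, and grown at 37 °C for at least 48 hr. Viability was read as ATP luminescence.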
A number is an active result; – = inactive; ? = inconclusive; · = no result given; [ ] = dose if it differs, or a comment. An excerpt weighted towards active compounds, which were near 18% of everything screened. Unless noted, the call rests on the fitted dose curve; in most records, active means well fitted curve in the direction sought with a large enough effect; inconclusive means small, poorly fitted or top-dose-only effect, or another doubt; inactive means no such curve, though single readings can be large; an effect the other way counts as inactive or inconclusive.

SMILES	RORg inh	TDP1 cell noCPT	IL-1B inflam inh	Gal4-VP16 FLuc	LDHA block	DT40 TDP1 CPT
O=C(O)[C@H]1[C@H]2C[C@H]3c4[nH]c5ccccc5c4CCN3C[C@@H]2CC[C@@H]1O	–	13µM	·	–	·	11µM
COc1ccc(S(=O)(=O)N(C)c2ccc(C(=O)NCc3ccco3)cc2)cc1OC	–	–	–	–	–	–
C=CCN(c1ccccc1OC)S(=O)(=O)c1cccc(C(=O)OCC(=O)c2c(N)n(C)c(=O)n(C)c2=O)c1	·	18.4µM	–	·	–	?
CCOc1cc(C(=O)NCCc2sc(-c3ccc(F)cc3)nc2C)cc(OCC)c1OCC	·	?	·	·	–	?
CCC(CC)c1nn2c(=O)cc(COc3ccc(NC(=O)c4cccc(Cl)c4)cc3)nc2s1	·	–	·	·	–	–
CCOc1ccc2nc(SCC(=O)NC(=O)NCc3ccco3)sc2c1	–	26µM	–	–	–	?
CCOc1ccc(/C=C/c2nc3ccccc3n2S(=O)(=O)c2cccc(Cl)c2)cc1	·	6.51µM	·	·	–	7.31µM
Cc1ccc(CNc2ccc3nnc(-c4ccccc4)n3n2)cc1	–	2.3µM	–	–	–	3.7µM
N#Cc1ccc(Cl)cc1NC(=O)CSc1cccc[n+]1[O-]	·	23µM	–	·	–	?
COc1cccc(N2CCN(C(=O)c3cccn3-c3nnc(N4CCCC4)s3)CC2)c1	·	?	·	·	–	?
CN(C)c1ccc(/C=C(/C#N)C(=O)Nc2nc3c(s2)CCN(Cc2ccccc2)C3)cc1	·	?	–	·	–	?
CC[C@@H](C)[C@@H]1CN([C@@H](C)CN2CCC[C@H]2CN2C(N)=NC[C@H]2CC(C)C)C(=N)N1CCc1ccc(Cl)c(Cl)c1	·	?	?	·	–	?
O=C(NC1Cc2ccccc2C1)c1ccccc1	·	·	·	·	–	·
CCOC(=O)c1ccc(S(=O)(=O)N2CCC(C(=O)NCC3COc4ccccc4O3)CC2)cc1 (stereo not drawn)	·	23µM	–	·	–	21µM
Cc1noc(C)c1S(=O)(=O)N1CCCCC1c1cc(C(=O)Nc2cccc3c2CCCC3)no1 (stereo not drawn)	·	21µM	–	·	–	?
Cc1cccc2nc(-c3ccccn3)c(Nc3ccc(F)cc3)n12	·	18.4µM	·	·	–	11.6µM
Cc1ccc(OC(C)c2nnc(N)s2)cc1Cl (stereo not drawn)	–	?	–	–	–	21µM
Cc1cccc(N=C2NC(=O)S/C2=C\c2ccco2)c1	–	?	–	–	–	?
CC1CC(Nc2ccccc2)c2ccccc2N1C(=O)c1ccco1 (stereo not drawn)	–	15µM	–	–	–	23µM
CCCOc1c(Br)cc(/C=C/C(=O)c2ccc(O)c(OC)c2)cc1OC	·	·	·	·	–	·
CC1=C(n2nnc([N+](=O)[O-])n2)C(c2cccnc2)C(C#N)=C(N)O1 (stereo not drawn)	?	?	?	?	–	9.2µM
Cc1cc2nc(C)n(CCCN)c2cc1C	–	18µM	–	–	–	23µM
CC1CCN(c2ccccc2NC(=O)c2cc([N+](=O)[O-])ccc2N2CCOCC2)CC1	·	16µM	–	·	–	?
CCc1nc2ccccc2n1CCCCOc1ccccc1C	·	26µM	·	·	–	?
Cc1ccc(S(C)(=O)=O)cc1C(=O)NC(C)C1CC1 (stereo not drawn)	·	·	·	·	–	·
SMILES	RORg inh	TDP1 cell noCPT	IL-1B inflam inh	Gal4-VP16 FLuc	LDHA block	DT40 TDP1 CPT
COc1ccccc1NC(=O)CSc1oc(-c2ccccc2)nc1S(=O)(=O)c1ccc(C)cc1	·	21µM	·	·	–	18µM
CC(=O)O[C@H]1CC[C@@]2(C)C(CCC3C2CC[C@]2(C)OC(=O)CCC32)C1 (stereo partly drawn)	–	–	–	–	–	–
Clc1ccc(-c2nc(N3CCOCC3)nc3ccccc23)cc1	–	?	–	–	–	?
O=C(CCl)NCCCN(C(=O)C(Cl)Cl)c1ccc([N+](=O)[O-])cc1	–	13µM	–	–	–	9.2µM
CS(=O)(=O)N1N=C(c2cccs2)CC1c1ccccc1O (stereo not drawn)	–	–	–	–	–	–
CCOC(=O)C1=C(C)N(CCCC(=O)O)C(=O)NC1c1ccc(Cl)cc1Cl (stereo not drawn)	–	–	–	–	–	?
O=C(NCc1ccco1)c1c2c(nc3ccccc13)CCC2	–	21µM	–	–	–	15µM
O=S(=O)(NC1=NCN(Cc2cccnc2)CN1)c1ccccc1	·	·	·	·	–	·
O=C(O)CNC(=S)N(Cc1ccco1)Cc1ccccc1Cl	–	–	–	–	–	–
C=C(C)CN1CCN(c2nc3c(c(=O)[nH]c(=O)n3C)n2Cc2ccccc2)CC1	·	·	·	·	–	·
c1ccc(COc2ccc(CNCC3CCCO3)cc2)cc1 (stereo not drawn)	·	·	·	·	–	·
CCOc1ccc2nc(N3CCC(C(=O)N4CCN(c5ccccn5)CC4)CC3)sc2c1	?	6.51µM	–	–	–	5.8µM
